# In the library only some 2.8% were active in any assay of this set; here they are far more common.
# KCNH2 3.1 block – inhibitors of human KCNH2 3.1 potassium channel isoform; activity change, % (tested at about 1.8 µM); AID 720553; U2OS KCNH2 3.1, thallium flux FluxOr; stronger effect = lower value; hit rate 0.95% among 340,000;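 active means maximum activity change below -70%; inconclusive means maximum activity change from -70% to -50%; inactive means maximum activity change above -50%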;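 further: thallium influx rate constant from kinetic fluorescence after stimulation buffer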
#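 Channel expression came from 3.1 mutant virus (1.77 x 10^8 /mL) applied to suspended U2OS cells for 4 h. Flux was tracked with FluxOr dye plus Red40 quencher, and kinetic rate constants normalized to controls.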
# hERG WT inh – blocks the wildtype human KCNH2 potassium channel; Q12809; U2OS, BacMam KCNH2, thallium flux FluxOr; stronger effect = lower value; activity change, % at 1.84 µM; hit rate 0.37% among 340,000;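 active means maximum activity change below -70%; inconclusive means maximum activity change between -70% and -50%; inactive means maximum activity change above -50%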
#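 U2OS cells were transduced with wild-type KCNH2 virus (2.03 x 10^8 / mL) for 4 h at room temperature, then cultured overnight at 37 C. Thallium flux was read with FluxOr dye. Rate constants were normalized to DMSO controls.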
# GLP1R ag – agonists of human GLP-1 receptor. AID 624172. Potency, µM (highest dose often 45.6 µM), hits mostly activators. hit rate 0.007% among 380,000. HEK293 GLP-1R CRE-luciferase, luminescence, 4-6 h; cells express a hypersensitive GLP-1R form. P43220
# Target sequence (P43220 whole entry, looked up): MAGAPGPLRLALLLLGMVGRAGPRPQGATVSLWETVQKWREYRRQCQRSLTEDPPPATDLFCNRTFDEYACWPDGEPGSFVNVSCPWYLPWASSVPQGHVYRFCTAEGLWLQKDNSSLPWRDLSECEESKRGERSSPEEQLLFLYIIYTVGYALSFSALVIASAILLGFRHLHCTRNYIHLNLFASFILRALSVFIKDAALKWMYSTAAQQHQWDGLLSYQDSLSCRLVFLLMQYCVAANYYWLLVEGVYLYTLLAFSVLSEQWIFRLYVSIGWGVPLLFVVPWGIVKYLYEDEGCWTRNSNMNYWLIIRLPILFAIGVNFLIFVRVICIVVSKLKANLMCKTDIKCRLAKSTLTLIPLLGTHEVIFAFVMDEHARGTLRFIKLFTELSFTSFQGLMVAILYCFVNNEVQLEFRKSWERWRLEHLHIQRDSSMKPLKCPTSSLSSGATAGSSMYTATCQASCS
# GLP1R cytotox – cytotoxic in the GLP-1 receptor inverse agonist counter-screen; HEK293 cAMP-luciferase reporter cells, luminescence, 24 h; Potency, µM (highest dose often 38.3 µM), actives largely listed as inhibitors; hit rate 0.13% among 410,000; AID 624418;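 further: loss of luciferase light is scored as toxicity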
#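 A 23 nL compound transfer followed 12 hours of cell culture at 37 deg C; exposure then lasted 24 hr. Luciferase assay detection reagent was dispensed and plates read for luminescence after a 12 min room-temperature wait.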
# GLP1R inv ag – inverse agonists of human GLP-1 receptor | P43220 | HEK293 GLP-1R CRE-luciferase, luminescence, 24 h; GLP-1R form is constitutively active | Potency, µM (top dose mostly 38.3 µM), usual class: inhibitors | hit rate 1.6% among 410,000 | AID 624417; further: nearly all actives have a fitted effect of over 55% in size
#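 Constitutively active GLP-1R drives a cAMP-responsive luciferase in stably transfected HEK293 cells; test compounds are added after overnight (12 h) attachment and left 24 hr, and signal loss in luminescence marks inhibition.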
# GLS inh – inhibitors of human glutaminase (GLS); O94925; GLS enzymatic activity, qHTS titration; Potency, µM (top dose mostly 45.5 µM), usual class: inhibitors; hit rate 0.21% among 410,000
#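 Read-out is an Amplex red fluorescence increase coupled through glutamate oxidase and HRP, measured before and after 30 min room-temperature incubation. hKGA is in 45 mM KH2PO4 (pH 8.2) with 0.02% Tween-20; glutamine added as 1mM solution.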
# Numbers stand for hits; . = inactive; ? = inconclusive; / = not tested or not shown. Unless noted, the call rests on the fitted dose curve; in most records, active means well fitted curve in the direction sought with a large enough effect; inconclusive means small, poorly fitted or top-dose-only effect, or another doubt; inactive means no such curve, though single readings can be large; an effect the other way counts as inactive or inconclusive.
SMILES,KCNH2 3.1 block,hERG WT inh,GLP1R ag,GLP1R cytotox,GLP1R inv ag,GLS inh
COc1cc(CN(C)CC2CCCN(CCc3ccccc3F)C2)cc(Cl)c1OC (configuration not stated),.,.,.,?,?,.
COc1ccccc1C(=O)OCc1cc(=O)n2nc(C3CCCCC3)sc2n1,/,/,/,.,.,.
Cc1cccc(-c2nc(CN3CCCC(C(=O)N4CCN(c5cc(Cl)ccc5C)CC4)C3)c(C)o2)c1 (configuration not stated),/,/,/,?,?,.
COC(=O)c1ccc(OCC2c3cc(OC)c(OC)cc3CCN2C(=O)COc2ccc(Cl)cc2)cc1 (configuration not stated),/,/,.,.,.,.
Cc1cccc(NS(=O)(=O)c2ccc(C)c(C(=O)NCc3ccccn3)c2)c1,.,.,.,.,.,.
CC1CCc2c(cc(-c3ccccc3)n2-c2ccc(C(=O)NC(C)C)cc2)C1 (configuration not stated),/,/,/,.,6.3µM,.
O=C(Nc1ccccc1)C1Cc2c(-c3ccccc3Oc3ccccc3)ccnc2O1 (configuration not stated),/,/,.,.,?,.
CC(C)=CCc1c(O)cc2c(=O)c3ccc(O)cc3oc2c1O,.,.,.,.,.,.
Cc1cc(C)c2nc(N3CCC(C(=O)NCCCN4CCCCC4)CC3)sc2c1,.,.,.,?,3.2µM,.
CCCCn1c(=N)n(CCOc2ccc(C)cc2)c2ccccc21,-111,-128,.,.,?,.
CNc1ncnc(Sc2nc(N)nc3nc[nH]c23)c1[N+](=O)[O-],.,.,.,.,.,.
Cc1ccc(NS(=O)(=O)c2cc(-c3cnc(C4CC4)o3)ccc2C)cc1Cl,/,/,/,?,?,.
CCC(=O)NC(c1ccco1)c1cc(Cl)c2cccnc2c1O (configuration not stated),.,.,.,?,7.1µM,.
COc1ccc(-c2cccc3c2C2CC3CCN2C(=O)OCc2ccccc2)cc1 (configuration not stated),.,.,.,.,22µM,.
CC(C)(C)c1ccc(OCCCC(=O)NNC(=O)c2ccccc2O)cc1,.,.,.,.,13µM,.
O=C(c1cnn2c(C(F)F)cc(C3CC3)nc12)N1CCCC1,-99,.,.,.,.,.
O=C(Nc1ccccc1N1CCCC1)c1ccco1,.,.,.,.,.,.
CCN(C(=O)Cn1c(C(=O)OC)cc2sccc21)c1cccc(C)c1,/,/,/,.,?,.
CN(C)c1ccnc(Nc2ccccc2)c1C#N,-90,.,.,.,.,.
CCCCCn1c(=O)c(C(=O)c2ccccc2)nc2ccccc21,-78.2,-119.9,.,.,?,.
O=C(c1cc2cc(F)ccc2[nH]1)N1CCN(c2cccc(Cl)c2)CC1,.,.,.,.,.,.
Cc1ccc(Nc2nc(N)nc(CN3CCc4ccccc4C3)n2)cc1,-79,.,.,.,?,.
COc1ccc(CNC(=S)NCc2ccc(Cl)cc2)cc1OC,.,.,.,.,?,.
CC(C)c1cc(C(=O)OCC(=O)NC2CC2)c(O)c(C(C)C)c1,.,.,.,.,?,.
O=C(CN1CCN(c2ccc(Cl)cc2)CC1)NCc1ccccc1,/,.,.,.,?,.
SMILES,KCNH2 3.1 block,hERG WT inh,GLP1R ag,GLP1R cytotox,GLP1R inv ag,GLS inh
COc1ccc([N+](=O)[O-])cc1NC(=O)COC(C)=O,-123,.,.,.,.,.
Cc1ccccc1C(=O)Nc1ccccc1C(=O)N1CCC(C)CC1,.,.,.,.,.,.
O=C(NCc1ccco1)/C(=C/c1ccccc1)NC(=O)c1ccco1,.,-92,.,.,.,.
COc1ccc(-n2c(=O)c3sc4ccccc4c3n(CC(=O)NC3CCCCC3)c2=O)cc1,/,/,.,.,.,.
CCOC(=O)c1ccc(NC(=O)c2c(NCc3ccc(OC)c(OC)c3OC)sc3c2CCC(C)C3)cc1 (configuration not stated),/,/,/,.,.,.
CC(=O)c1c(C)oc2ccc(NS(=O)(=O)c3ccc(C)cc3)cc12,.,.,.,.,.,.
CC(C)CCNC(=O)c1onc(CSc2ccc(Cl)cc2)c1C(=O)NCCC(C)C,.,.,.,.,10µM,.
COc1cc(/C=N/Nc2ccccc2)ccc1O,.,.,.,.,2.5µM,.
NC(=O)c1ccc(NC(=O)CSC2=Nc3ccccc3C3CC=NN23)cc1 (configuration not stated),.,.,.,.,.,.
CC(C)c1csc(CN2CCN(Cc3ccccc3)C(CCO)C2)n1 (configuration not stated),.,.,.,.,?,.
Cc1ccc(/C=N/NC(=O)CN2CCN(Cc3ccccc3Cl)CC2)o1,.,.,.,.,.,.
Cc1cccc(C)c1NC(=O)CN(C)C(C)C(=O)Nc1ccccc1-c1ccccc1 (configuration not stated),.,.,.,.,.,.
C=CCc1cccc(CNc2nc3ccccc3n2CC)c1O,.,.,.,.,5µM,.
C=C(C)CNC(=S)NN=C1c2ccccc2-c2ccccc21,.,.,11µM,?,?,.
CCn1c(SCC(=O)Nc2nc(-c3ccccc3)cs2)nnc1-c1ccccc1,.,.,.,.,10µM,.
Cc1cc(C)nc(-n2nc(C)c(Br)c2Nc2ccc(Br)cc2)n1,.,.,.,5.6µM,?,.
CCCCNC(=O)CCC(=O)Nc1ccc2nc(N3CCOCC3)cc(C)c2c1,.,.,.,.,.,.
CCCCOc1ccc(CN(CCO)CCO)cc1[N+](=O)[O-],.,.,.,.,?,.
CC(C)N1CCc2c(sc(N)c2C#N)C1,.,.,.,.,.,14µM
CC1CC(C)CN(CC(O)COCCOc2ccc(Br)cc2)C1 (configuration not stated),.,.,.,.,?,.
CN(C)CCCN(C(=O)CCOc1ccccc1)c1nc2ccc(F)cc2s1,.,.,.,10µM,?,.

# Source: PubChem BioAssay (National Center for Advancing Translational Sciences (NCATS))
